Source: PubChem BioAssay (National Center for Advancing Translational Sciences (NCATS))
This is a sample that favours compounds with a hit; in the whole collection about 1.1% have one here.
SARS PLP yeast = inhibitors of SARS-CoV papain-like protease in yeast; Potency, µM (top dose mostly 32.9 µM), most hits filed as activators; actives 0.19% (n = 330,000); AID 485353; S. cerevisiae expressing SARS-CoV PLpro, growth rescue; calls by dose curve; note: nearly all actives have a fitted effect of over 55% in size
Giardia FBPA inh-1 = blocks Giardia fructose-bisphosphate aldolase activity. purified Giardia FBPA. Potency, µM (highest dose often 59.6 µM), hits mostly inhibitors. actives 0.71% (n = 290,000). AID 2451; note: nearly all actives have a fitted effect of over 55% in size
Target sequence (A8B2U2 whole entry, looked up): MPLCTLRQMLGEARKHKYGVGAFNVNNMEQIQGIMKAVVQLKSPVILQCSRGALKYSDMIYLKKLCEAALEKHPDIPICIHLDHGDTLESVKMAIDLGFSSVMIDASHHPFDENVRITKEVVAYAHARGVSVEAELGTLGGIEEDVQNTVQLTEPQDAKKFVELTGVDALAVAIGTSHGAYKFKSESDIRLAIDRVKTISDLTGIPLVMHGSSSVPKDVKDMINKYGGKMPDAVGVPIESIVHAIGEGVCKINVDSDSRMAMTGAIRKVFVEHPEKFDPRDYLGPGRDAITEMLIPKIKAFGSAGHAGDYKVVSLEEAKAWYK
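40 nM FBPA preincubated 10 min at RT with compound (up to 57.5 uM final), then substrate plus GAPDH/TPI/NAD/arsenate coupling and diaphorase/resazurin added. Fluorescence read after 20 min at RT, 525/598 nm.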
AmpC detergent = blocks E. coli AmpC beta-lactamase in detergent assay. P00811. AmpC hydrolysis of nitrocefin, absorbance 480 nm, 0.01% Triton. Potency, µM (highest dose often 114 µM), hits mostly inhibitors. actives 0.041% (n = 370,000); note: nearly all actives have a fitted effect of over 25% in size
Target sequence (P00811 whole entry, looked up): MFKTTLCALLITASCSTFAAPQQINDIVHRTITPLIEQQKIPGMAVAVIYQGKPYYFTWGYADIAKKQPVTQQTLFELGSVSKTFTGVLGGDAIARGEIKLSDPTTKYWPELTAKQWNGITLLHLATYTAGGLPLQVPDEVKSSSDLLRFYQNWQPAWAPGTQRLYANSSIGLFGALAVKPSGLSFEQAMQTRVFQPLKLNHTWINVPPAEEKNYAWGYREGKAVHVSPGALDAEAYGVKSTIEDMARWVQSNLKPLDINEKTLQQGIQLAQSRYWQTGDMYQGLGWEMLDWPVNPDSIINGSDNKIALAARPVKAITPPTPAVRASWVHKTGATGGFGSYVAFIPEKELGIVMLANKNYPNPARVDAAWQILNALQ
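20 mM phosphate pH 7.0 + 0.01% (detergent screen) or 0.0001% Triton X-100; 5.3 nM AmpC reagent; cpd preinc 15 min RT; nitrocefin (800 uM stock) to start; A480 q20 s × 4 min; Activity was normalised to no-enzyme and no-compound control wells.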
AmpC no deterg = inhibitors of E. coli AmpC beta-lactamase without detergent. AID 485341. actives 0.52% (n = 330,000). AmpC nitrocefin hydrolysis, absorbance 480 nm, 0.0001% Triton. Potency, µM (doses to about 57.1 µM), hits mostly inhibitors; note: nearly all actives have a fitted effect of over 20% in size
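20 mM phosphate pH 7.0 + 0.01% (detergent screen) or 0.0001% Triton X-100; 5.3 nM AmpC reagent; cpd preinc 15 min RT; nitrocefin (800 uM stock) to start; A480 q20 s × 4 min; Activity was normalised to no-enzyme and no-compound control wells.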
Giardia growth = Giardia lamblia growth inhibition. actives 5% (n = 1,500). shares compounds with Giardia FBPA inh-1. AID 2785. Giardia lamblia trophozoite growth inhibition. Potency, µM (highest dose often 57.5 µM), most hits filed as inhibitors;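 note: trophozoites exposed to compound for 48 h at 37 °C; nearly all actives have a fitted effect of over 70% in size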
Mammal cell tox = mammalian cytotoxicity of Giardia aldolase inhibitor hits | shares compounds with Giardia FBPA inh-1 | mammalian cell viability counter-screen, qHTS | Potency, µM (highest dose often 57.5 µM), actives largely listed as inhibitors | actives 4% (n = 1,500);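 note: Chinese hamster ovary cells used as mammalian cytotoxicity surrogate; viability measured as cellular ATP by luminescence; compound exposure lasted 48 h before reading; nearly all actives have a fitted effect of over 60% in size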
Giardia FBPA inh-2 = confirmation of Giardia fructose-bisphosphate aldolase inhibitors. shares compounds with Giardia FBPA inh-1. purified Giardia aldolase enzyme activity, qHTS. Potency, µM (top dose mostly 57.5 µM), hits mostly inhibitors. actives 5% (n = 1,500). AID 2787; note: nearly all actives have a fitted effect of over 45% in size
Rabbit aldolase = blocks rabbit muscle aldolase in Giardia aldolase selectivity test | Rabbit muscle FBPA enzyme inhibition, selectivity counter-screen | AID 2794 | actives 4% (n = 1,500) | Potency, µM (top dose mostly 57.5 µM), usual class: inhibitors | shares compounds with Giardia FBPA inh-1; note: nearly all actives have a fitted effect of over 60% in size
GAPDH coupling = counter-screen for Giardia aldolase inhibitors: GAPDH coupling enzyme; shares compounds with Giardia FBPA inh-1; GAPDH coupling enzyme counterscreen, biochemical, qHTS; Potency, µM (highest dose often 57.5 µM), usual class: inhibitors; actives 6% (n = 1,500); note: nearly all actives have a fitted effect of over 55% in size
Numbers stand for hits; 0 = inactive; ? = inconclusive; - = no result given; [ ] = remark or other dose. Unless noted, calls come from the whole dose curve; as a rule, active = well fitted curve in the direction sought with a large enough effect; inconclusive = small, poorly fitted or top-dose-only effect, or another doubt; inactive = no such curve, though single readings can be large; an effect the other way counts as inactive or inconclusive.

SMILES	SARS PLP yeast	Giardia FBPA inh-1	AmpC detergent	AmpC no deterg	Giardia growth	Mammal cell tox	Giardia FBPA inh-2	Rabbit aldolase	GAPDH coupling
CN1C(=O)/C(=C2\SC(=S)N(NC(=O)c3cccnc3)C2=O)c2ccccc21	0	7.08µM	0	0	11.2µM	0	0	0	0
CCOc1ccc(Oc2nc(NCC(C)C)nc(NC(C)(C)C)n2)nn1	-	-	0	-	-	-	-	-	-
CC(C)N=c1scc(-c2ccco2)n1/N=C/c1ccc(O)c(O)c1	0	0	0	0	-	-	-	-	-
CC1CCC(O)C/C1=C\C=C1/CCCC2(C)C1CCC2C(C)/C=C/C(C)C(C)C (configuration not stated)	-	0	-	-	-	-	-	-	-
COC(=O)c1ccc(NC(=S)NC(=O)c2cccnc2)cc1	0	7.1µM	0	0	0	0	0	0	0
COc1ccc(Nc2cc(O)c3ncccc3c2)cc1	0	-	?	0	-	-	-	-	-
COc1ccc(Br)cc1CN1CCN(C(=O)c2ccco2)CC1	0	28µM	0	0	?	0	0	0	0
CN1/C(=C\C(=O)CSc2cccc[n+]2[O-])C(C)(C)c2ccccc21	?	11µM	0	0	0	0	0	0	0
C=CCn1c(SCC(=O)c2ccc(O)c(O)c2)nnc1-c1cccnc1	0	15.8µM	0	0	0[10.4 µM]	0	0	0	0
COc1ccccc1-c1nnc(SCC(=O)c2ccc(Cl)cc2)n1-c1ccccc1	-	-	0	-	-	-	-	-	-
O=C(Nc1nc(-c2ccccc2)cs1)C1COc2ccccc2O1 (configuration not stated)	0	0	?	0	-	-	-	-	-
O=C(NCc1ccccc1)C1CCN(S(=O)(=O)c2ccc3c(c2)CCCN3C(=O)C2CCC2)CC1	-	-	0	-	-	-	-	-	-
N#Cc1c(-c2ccc(F)cc2)cc(-c2ccccc2)nc1SCC(=O)NCC(=O)O	0	7.06µM	0	0	0	0	0	0	0
CC1CC=CC2C1C(=O)N(Cc1ccccc1)C2c1ccc(F)c(Br)c1 (configuration not stated)	-	0	-	-	-	-	-	-	-
COc1ccc(-n2nc3cc(N)c(Br)cc3n2)cc1	0	0	?	0	-	-	-	-	-
N#Cc1c(-c2cccc(Br)c2)cc(-c2ccco2)[nH]c1=O	0	0	0	0	-	-	-	-	-
CC(C)c1nn2c(=O)cc(COC(=O)c3cccs3)nc2s1	-	-	0	-	-	-	-	-	-
CSc1ccc(CN(C)CCc2ccccn2)cc1	0	14.1µM	0	0	0[10.4 µM]	0	0	0	0
CC(=O)OCCBr	-	0	-	-	-	-	-	-	-
O=C(CSc1nnc(Cn2c(=O)sc3ccccc32)n1-c1ccccc1)N1CCCCCC1	0	0	0	0	-	-	-	-	-
COc1cc(OC)cc(C(=O)NNC(=S)NC(=O)c2cccnc2)c1	0	2µM	0	0	16µM	0	0	0	0
CC(C)OC(=O)Nc1ccc2c(c1)N(C(=O)N1CCN(C)CC1)c1ccccc1CC2	0	15.8µM	0	0	8.91µM	1.78µM	0	0	0
CN(CCc1ccccn1)Cc1ccc(Cl)cc1Cl	0	17.7µM	0	0	0	0	0	0	0
Cc1cccn2cc(CCNS(=O)(=O)c3cccc([N+](=O)[O-])c3)nc12	0	0	0	0	-	-	-	-	-
CCOC(=O)C1=C(Cn2cnc3ccccc32)NC(=O)NC1c1cc(C)ccc1C (configuration not stated)	0	0	0	0	-	-	-	-	-
SMILES	SARS PLP yeast	Giardia FBPA inh-1	AmpC detergent	AmpC no deterg	Giardia growth	Mammal cell tox	Giardia FBPA inh-2	Rabbit aldolase	GAPDH coupling
Cc1ccc(N=c2ssnc2Cl)cc1	0	?	0	0	-	-	-	-	-
COc1ccc(C2C(C#N)=C(N)N(c3cccnc3)C3=C2C(=O)CC(C)(C)C3)cc1OC (configuration not stated)	0	14µM	?	0	0	0	0	0	0
O=[N+]([O-])c1cc(F)c2cccnc2c1O	0	20µM	0	0	?	0	?	?	32µM
CCn1c(SCC(=O)c2ccc(O)c(O)c2)nnc1-c1ccccc1OC	0	3.15µM	0	0	?	0	0	0	0
CCc1ccc(OCCCCCn2ccnc2)cc1	0	?	?	0	-	-	-	-	-
Cc1ccccc1OCCn1ccnc1	0	?	0	0	-	-	-	-	-
Cc1nnc(SCc2cc(=O)n3cccc(C)c3n2)s1	-	-	0	-	-	-	-	-	-
CC(C)(C)OC(=O)N1CCC(c2c(C(=O)N3CCN(c4ccccn4)CC3)cnn2-c2ccccc2Cl)CC1	-	-	0	-	-	-	-	-	-
Cc1ccc(S(=O)(=O)Nc2cccc(-c3ccc(N4CCCCCC4)nn3)c2)cc1C	0	0	0	0	-	-	-	-	-
COc1cc(C(=O)NC(=S)Nc2nccs2)cc(OC)c1OC	0	14.1µM	0	0	?	0	0	0	0
O=C(Nc1cccc(-c2ccc(N3CCOCC3)nn2)c1)c1ccccc1	0	-	?	?	-	-	-	-	-
Cc1cccc(OCCn2ccnc2)c1C	0	22µM	0	0	0	0	0	0	0
Cc1cc(O)c2c(C)c(CC(=O)NCc3ccccc3Cl)c(=O)oc2c1	-	-	0	-	-	-	-	-	-
CC(=O)c1cc(-c2ccc(F)cc2)n(CC(=O)NC2CCCCCC2)c1C	-	-	0	-	-	-	-	-	-
CCOC(=O)c1c(NC(=O)c2nc(S(C)(=O)=O)ncc2Cl)sc(C(C)=O)c1C	-	-	0	-	-	-	-	-	-
CCc1cccc(-n2c(=O)c3cccnc3n2CC(=O)NCc2ccccc2)c1	-	-	0	-	-	-	-	-	-
COc1ccc(-c2cc(-c3ccco3)[nH]c(=O)c2C#N)cc1	0	20µM	0	0	0	0	0	0	0
Cc1ccc(-n2nc3c(=S)[nH]nc(C)c3c2C)cc1	0	25.1µM	0	0	0	0	0	0	0
Cc1cc(C)cc(NC(=O)C(NCC2CCCO2)c2ccccc2)c1 (configuration not stated)	0	16µM	0	0	0[10.4 µM]	0	0	0	0
Nc1ccc(N2CCCCC2)c(S(=O)(=O)Nc2ccccc2Cl)c1	0	16µM	0	0	0	0	0	0	0
COc1cc(-c2nc(C(=O)NCC3CCCO3)cc3c2[nH]c2ccccc23)cc(OC)c1OC (configuration not stated)	0	8.9µM	0	0	0	40µM	0	0	0
CC1C(=O)N2CCCc3cc(S(=O)(=O)Nc4ccc(Br)cc4F)cc1c32 (configuration not stated)	-	-	0	-	-	-	-	-	-
COc1ccc(OC)c(N=c2ssnc2Cl)c1	0	17.7µM	0	0	?	0	0	0	0
CCCOC(=O)Oc1ccc2c(=O)c(Oc3cc(C)cc(C)c3)coc2c1	0	0	0	0	-	-	-	-	-
CCOC(=O)Cc1c[nH]c(=S)[nH]c1=O	0	18µM	0	0	0[10.4 µM]	0	0	0	0
CCN(C(=O)c1cc(S(=O)(=O)N2CCOCC2)cn1C)c1cccc(C)c1	0	13µM	0	0	0	0	0	0	0
COc1cc(/C=N/n2c(=S)[nH]nc(C)c2=O)cc([N+](=O)[O-])c1O	0	15.8µM	0	0	?	0	0	0	0
